Our source for the outcome and AC50 values is PubChem BioAssay (EPA / NIEHS).

Molecules are shown by their SMILES. Results filed as inconclusive are left out. Calls of active or inactive are those of the source. The calls were made as follows, unless noted: active = hit-call score of the fitted dose curve at least 0.9, where 1 is the maximum; inactive = score below 0.9.

Assay [1] is described as follows: CCTE_Shafer_MEA_acute_spike_number: CCTE's Neural Acute Assay for Total Number of Spikes, Shafer Lab (AID 2284008). Put shortly: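 Rat primary cortical neurons on 48-well MEA plates, DIV 13 or 15, at 37 C. 40 min baseline then 40 min with compound (0.03-40 uM); spikes detected at 8x rms noise, expressed as percent change from baseline.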
Assay [2] in a line: CCTE_Shafer_MEA_acute_firing_rate_mean: CCTE's Neural Acute Assay for Mean Firing Rate, Shafer Lab (AID 2284009).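 Also: analyzed for loss of signal so actives lower firing rate relative to DMSO.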 The procedure, abridged: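 Spontaneous spiking of primary rat cortical networks, DIV 13/15, 37 C. Compound 0.03-40 uM, n ≥3 wells; 40 min baseline vs 40 min treated. Endpoint fitted in loss-of-signal direction against DMSO.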
Assay [3] in a line: CCTE_Shafer_MEA_acute_burst_number: CCTE's Neural Acute Assay for Single-Electrode Bursts, Shafer Lab (AID 2284013). Put shortly: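 Burst totals were derived with adaptive spike detection (8x rms threshold) on filtered signals from rat cortical cultures; change relative to pre-treatment baseline after 40-min compound exposure (0.03-40 uM) was fitted in the negative direction against DMSO.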

Assay [4] in a line: CCTE_Shafer_MEA_acute_burst_duration_mean: CCTE's Neural Acute Assay for Mean Burst Duration, Shafer Lab (AID 2284014).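 Also: hits are decreases in mean burst duration relative to DMSO controls.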 Put shortly: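 Acute exposure of mature rat cortical networks (DIV 13 or 15) grown on microelectrode arrays to 0.03-40 uM compound. Mean burst duration compared with the 40-min pre-dose baseline over a 40-min post-dose recording at 37 C.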
A short description of assay [5]: CCTE_Shafer_MEA_acute_per_burst_spike_number_mean: CCTE's Neural Acute Assay for Average Number of Spikes Per Burst, Shafer Lab (AID 2284015).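 Also: hits are decreases in mean spikes per burst versus baseline.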 Put shortly: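 Percent change in mean spikes per single-electrode burst is compared between a 40 min baseline and a 40 min recording with compound (0.03-40 uM). Cultures were rat cortical neurons on MEA plates at DIV 13 or 15, recorded at 37 C, with DMSO as the negative control.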

Assay [6] can be described thus: CCTE_Shafer_MEA_acute_interburst_interval_mean: CCTE's Neural Acute Assay for Mean Interburst Interval, Shafer Lab (AID 2284016).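 Also: percent change of mean interburst interval versus each well's own pre-dose baseline; curves fitted for decrease in interburst interval relative to DMSO.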 The procedure, abridged: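 Percent change in mean single-electrode interburst interval was calculated per well from 40 min recordings before and after compound (0.03-40 uM). Recordings were made at 37 C on rat cortical cultures at DIV 13 or 15, with spikes detected at 8x rms threshold.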

Assay [7] is described as follows: CCTE_Shafer_MEA_acute_burst_percentage_mean: CCTE's Neural Acute Assay for Percentage of Spikes in a Burst, Shafer Lab (AID 2284017). Put shortly:
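Well-level mean burst percentage from a 40-min recording after compound (0.03-40 uM) expressed as percent change from a 40-min baseline at 37C. Cultures: primary rat cortical neurons on MEA, dosed on DIV 13 or 15; fitted downward relative to DMSO.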

A short description of assay [8]: CCTE_Shafer_MEA_acute_per_network_burst_spike_number_std: CCTE's Neural Acute Assay for Standard Deviation of Number of Spikes in a Network Burst, Shafer Lab (AID 2284020).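 Also: fitted for decrease in spike-number SD versus DMSO so actives lower it.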 The procedure, abridged:
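Acute MEA exposure, rat cortical neurons, 0.03-40 uM. Per-well % change versus own baseline; DMSO as negative control.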

Assay [9] is described as follows: CCTE_Shafer_MEA_acute_per_network_burst_electrodes_number_mean: CCTE's Neural Acute Assay for Mean Number of Electrodes in a Network Burst, Shafer Lab (AID 2284021).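 Also: curves fitted for decreases only so hits reduce electrodes per burst.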 Put shortly:
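Rat primary cortical neurons on 48-well MEAs, DIV 13 or 15, were treated at 0.03-40 uM. Spikes were detected at 8x rms noise and recorded at 37 C. The mean electrodes per network burst in a 40 min exposure recording was expressed as percent change from a 40 min baseline.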

Assay [10] is described as follows: CCTE_Shafer_MEA_acute_network_burst_percentage: CCTE's Neural Acute Assay for Percentage of Network Bursts, Shafer Lab (AID 2284022).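 Also: curves fitted for loss so actives lower network burst percentage.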 Put shortly:
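Rat primary cortical neuron networks on 48-well MEA plates, DIV 13 or 15, treated acutely with compound (0.03-40 uM, at least three wells). Percent of spikes within network bursts compared between 40-min recordings before and during exposure at 37 C, expressed as percent change.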

Assay [11] in a line: CCTE_Shafer_MEA_acute_cross_correlation_HWHM: CCTE's Neural Acute Assay for Cross Correlation at Half Width at Half Maximum, Shafer Lab (AID 2284026).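 Also: spontaneous network firing of rat primary cortical neurons on multiwell microelectrode arrays; hits are a decrease in cross-correlogram half width relative to DMSO.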 The procedure, abridged: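 Rat primary cortical neurons on 48-well MEA plates; 40-min baseline and 40-min post-exposure recordings at 37 C on DIV 13 or 15, compounds 0.03-40 uM. Spikes detected at 8x rms noise; percent change in cross-correlogram HWHM per well vs baseline.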

A short description of assay [12]: CCTE_Shafer_MEA_dev_firing_rate_mean: CCTE's Neural Network Formation Assay for Mean Firing Rate, Shafer Lab (AID 2284031). The procedure, abridged: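 Extracellular spike frequency, AUC over DIV 5–12 recordings, in rat cortical neuron MEA cultures dosed from plating; loss direction vs DMSO.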
Assay [13] in a line: CCTE_Shafer_MEA_dev_per_burst_spike_percent: CCTE's Neural Network Formation Assay for Percent of Spikes in a Burst, Shafer Lab (AID 2284032). The procedure, abridged:
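Value is trapezoidal AUC over recordings on days 5, 7, 9 and 12 of the well-mean fraction of spikes falling in single-electrode bursts; rat cortical cultures exposed continuously from plating, treatment renewed DIV 5 and 9, fitted downward against DMSO.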

A short description of assay [14]: CCTE_Shafer_MEA_dev_active_electrodes_number: CCTE's Neural Network Formation Assay for Number of Active Electrodes, Shafer Lab (AID 2284040; active = hit-call score of the fitted dose curve at least 0.9, where 1 is the maximum). Put shortly:
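Developing rat cortical networks on MEAs, exposed DIV 0–12. Value is the AUC of active-electrode counts (≥5 spikes/min) from days 5, 7, 9, 12, relative to DMSO.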

Assay [15] is described as follows: CCTE_Shafer_MEA_dev_burst_rate: CCTE's Neural Network Formation Assay for Burst Rate, Shafer Lab (AID 2284042). The procedure, abridged: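 Exposure ran continuously over 12 days of network development in rat cortical cultures, with compound refreshed during full media changes on DIV 5 and 9. Single-electrode bursts per recording time, well-mean over active electrodes, trapezoidal AUC across days 5–12, fitted downward relative to DMSO.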

Assay [16] can be described thus: CCTE_Shafer_MEA_dev_per_burst_interspike_interval: CCTE's Neural Network Formation Assay for Burst Interspike Interval, Shafer Lab (AID 2284044). Put shortly:
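Primary rat cortical neurons on 48-well MEA plates, exposed from day 0 through day 12, treatment renewed at DIV 5 and 9. Within-burst interspike interval recorded days 5, 7, 9, 12, well-averaged, summarised as AUC; negative fit versus DMSO.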

Assay [17] can be described thus: CCTE_Shafer_MEA_dev_burst_duration_mean: CCTE's Neural Network Formation Assay for Mean Burst Duration, Shafer Lab (AID 2284045). The procedure, abridged:
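Network-formation assay in primary rat cortical neurons; treatment spans twelve days of development. Mean burst duration per well is integrated by trapezoidal AUC and fitted in the loss-of-signal direction against DMSO baseline.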

A short description of assay [18]: CCTE_Shafer_MEA_dev_interburst_interval_mean: CCTE's Neural Network Formation Assay for Mean Interburst Interval, Shafer Lab (AID 2284046).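 Also: curve fitted for decrease in interburst interval relative to DMSO.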 The procedure, abridged: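 Primary rat cortical neurons on PEI-coated 48-well MEA plates (laminin added with cells at plating) (16 electrodes/well), exposed from plating day 0 with renewal at DIV 5 and 9. Mean inter-burst interval averaged over bursting electrodes, AUC across days 5, 7, 9, 12; DMSO baseline.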

Assay [19] in a line: CCTE_Shafer_MEA_dev_inter_network_spike_interval_mean: CCTE's Neural Network Formation Assay for Mean Inter-network Spike Interval, Shafer Lab (AID 2284047). The procedure, abridged:
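Mean time between consecutive network-spike peaks, recorded extracellularly (adaptive spike detection) on DIV 5, 7, 9 and 12, summarized as trapezoidal AUC. Rat cortical cultures on MEAs dosed continuously days 0–12, re-dosed at feeds; loss-of-signal fit relative to DMSO.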

Assay [20] in a line: CCTE_Shafer_MEA_dev_network_spike_number: CCTE's Neural Network Formation Assay for Number of Network Spikes, Shafer Lab (AID 2284048).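 Also: synchronized bursts across electrodes counted on days 5 7 9 12 and integrated as AUC.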 Put shortly:
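Extracellular recordings from 16-electrode wells track network formation in rat cortical cultures under continuous treatment from plating. The endpoint is network spike number, expressed as AUC across DIV 5–12 relative to DMSO vehicle.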

By AC50 is commonly meant the concentration at which the activity in the assay is half-maximal. `C#CCN(C)[C@H](C)Cc1ccccc1`: the compound was called inactive in assay [1], in [2], in assay [3], in [5], in assay [7] and in assay [8]. Besides, the outcome in assay [9], in assay [10], in [11], in assay [12], in assay [13] and in assay [14] was inactive. Moreover, the compound was called inactive in assay [15], in assay [16], in assay [17], in [18], in assay [19] and in assay [20]. Moreover, the AC50 in [4] was 8.86 µM (active); in assay [6], 15 µM (active).
